Sampled rows, rich in hits. Any-hit rate of the full collection: about 2.5%.
LASV entry inh: qHTS for Inhibitors of binding or entry into cells for Lassa Virus; AID 540256, 2011; hit rate 1.2% among 300,000; Lassa virus pseudotype entry inhibition, cell reporter; Potency, µM (doses to about 37.9 µM), hits mostly inhibitors; calls by dose curve; tested in HEK293 cells; further: nearly all actives have a fitted effect of over 50% in size
Vaccinia mCherry: qHTS for Stage-Specific Inhibitors of Vaccinia Orthopoxvirus: mCherry Reporter Primary qHTS | hit rate 0.63% among 310,000 | Potency, µM (series often up to 36.5 µM), most hits filed as inhibitors | AID 720579, 2013 | Vaccinia virus mCherry reporter infection, fluorescence; calls by dose curve; tested in A549 cells; further: nearly all actives have a fitted effect of over 35% in size
Marburg entry inh: qHTS for inhibitors of binding or entry into cells for Marburg Virus | Marburg virus pseudotyped entry inhibition, cell reporter | Potency, µM (doses to about 37.8 µM), actives largely listed as inhibitors | hit rate 1.8% among 300,000; calls by dose curve; tested in HEK293 cells
VACV Venus inh: qHTS for Stage-Specific Inhibitors of Vaccinia Orthopoxvirus: Venus Reporter Primary qHTS | Vaccinia virus Venus reporter expression, fluorescence | Potency, µM (top dose mostly 36.5 µM), usual class: inhibitors | hit rate 0.46% among 330,000; calls by dose curve; tested in A549 cells; further: nearly all actives have a fitted effect of over 30% in size
Numbers stand for hits; - = inactive; ? = inconclusive; . = not tested or not shown; ! = not confirmed by another sample; [ ] = dose if it differs, or a comment.

SMILES	LASV entry inh	Vaccinia mCherry	Marburg entry inh	VACV Venus inh
Clc1ccc[n+](CCCCC[n+]2cccc(Cl)c2)c1	.	-	.	-
COc1ccccc1Nc1nnc(SCC2CCCCO2)s1 (stereo not given)	.	-	7.08µM	-
O=c1c(N2CCOCC2)nsn1Cc1ccccc1	-	12.6µM	-	?
O=C(CCc1ccc(S(=O)(=O)NC2CCCCC2)cc1)N(Cc1ccccc1)Cc1ccccc1	?	?	12.6µM	?
COC(=O)CSc1nnc(-c2ccc(S(=O)(=O)N3CCCC3)cc2)o1	-	-	-	-
Cc1ccc(NC(=S)N(Cc2cccs2)Cc2cc3cc(C)ccc3[nH]c2=O)cc1	7.1µM	-	4.5µM	-
Cn1ncc(Cl)c1C(=O)Nc1cccc(Cl)c1	?	.	-	.
CC(C)C[C@@H](COCc1cccc(Cl)c1)N1CCN(C(=O)c2cccc(C(F)(F)F)c2)CCC1=O	.	-	.	-
CCCCCn1c(=N)n(CC(O)COc2cccc(C)c2)c2ccccc21 (stereo not given)	?	10µM	?	10µM
CC1(C)CC(NC(=O)N2c3ccccc3Sc3ccccc32)CC(C)(C)N1	-	-	3.2µM	-
CSc1nnc(CNC(=O)/C=C/c2ccccc2Cl)n1-c1ccc(F)cc1	.	-	.	-
Cc1cc(C)n(-c2nc(NCCCN(C)C)c3c4c(sc3n2)COC(C)(C)C4)n1	-	?	?	?
Cc1cccc(NCc2nc3ccccc3n2Cc2ccccc2)c1	-	.	?	.
Cc1c(Cl)cccc1NC(=S)NNS(=O)(=O)c1ccc([N+](=O)[O-])cc1	-	10µM	-	?
C/C(=N\NC(=S)NCc1ccccc1)c1ccc2ccccc2c1	2.3µM	-	?	-
c1ccc(-c2oc3ncnc(NCCCn4ccnc4)c3c2-c2ccccc2)cc1	-	-	?	-
C=C(Cl)CSC(=S)N(CC)CC	.	-	-	-
COc1ccc(OC)c(CNn2c(-c3cccc(C)c3)nc3ccccc3c2=O)c1	-	-	?	-
C/C(=N/Nc1nc(-c2ccccc2)cc(-c2ccc(F)cc2)n1)c1cccc(N)c1	?	22.4µM	-	?
O=[N+]([O-])c1ccc(S(=O)(=O)c2cccc(C(F)(F)F)c2)nc1	?	-	11µM	?
COc1ccc2nc(C)cc(Nc3ccc(N4CCN(C)CC4)cc3)c2c1	.	?	.	10µM
COC(=O)c1ccc(CN2C(=O)[C@]3(OCCC=C[C@@H]3C)c3cc(OC)ccc32)cc1	.	.	-	.
C=CCN1c2ccccc2[C@]23CCC(=O)N(Cc4ccco4)C2=NC(C(=O)OC)=C(C(=O)OC)[C@H]13	.	.	-	.
O=C1C[C@H]2C=CCc3cccc(c32)CN1Cc1cccc(F)c1	.	-	.	-
NC(=O)c1ccc(NC(=O)C#Cc2ccccc2)cc1	2.2µM	7.1µM	4.5µM	-
SMILES	LASV entry inh	Vaccinia mCherry	Marburg entry inh	VACV Venus inh
CC(C)Oc1ccc(C(=O)Nc2cc(S(=O)(=O)N3CCOCC3)ccc2N2CCOCC2)cc1	12.6µM	-	?	-
COc1ccc2nccc(/C=C/c3ccc(N(C)C)cc3)c2c1	.	-	.	-
COC1CCCCC1C1CCN(C(=O)c2ccco2)CC1 (stereo not given)	.	.	-	.
Cc1ccc(/C=C/c2nc3ccccc3[nH]2)o1	?	-	?	-
Cn1nnc2c[n+](CC(=O)c3ccc(Cl)cc3)cc(Br)c21	?	?	?	-
Cc1nc(C)n(CC(=O)NCC2Cc3cc(-c4cccc(OC(F)(F)F)c4)ccc3O2)n1 (stereo not given)	.	-	.	-
CC(=O)c1ccc(Nc2cc(C)nc3ccccc23)cc1	?	-	2.8µM	-
CC(=O)c1c(C)[nH]c(C(=O)N2CCN(c3cc(Cl)ccc3C)CC2)c1C	6.5µM	.	7.3µM	.
O=C(Nc1ccccc1)C1=C(c2ccccc2)S(=O)(=O)CCS1(=O)=O	?	?	2.8µM	?
COc1ccc(OCC(O)CN2CCC(CN3C(=O)c4cccc5cccc(c45)C3=O)CC2)cc1 (stereo not given)	?	?	4.5µM	-
O=C(NCCc1nnc2n1CCN(Cc1ccc(F)cc1)CC2)c1ccc(F)cc1	.	-	.	-
Nc1nc(NCc2ccco2)nc(N2CCCCC2)c1[N+](=O)[O-]	-	-	10µM	-
CNC(=S)N/N=C/c1cn(Cc2ccc(F)cc2)c2ccccc12	?	3.16µM	?	?
COc1ccc(-c2nnc3sc(COc4ccccc4)nn23)cc1	-	.	-	.
COc1cc2cc(CN(Cc3cccs3)C(=S)Nc3ccc(C)cc3)c(=O)[nH]c2cc1OC	4.6µM	-	?	-
COC(=O)[C@@]1(C=C[C@@H](C)[C@H](OC)c2ccccc2Br)[C@@H]2OCCC[C@@H]21	.	.	-	.
CCCCOCCCNc1ncnc2c1[nH]c1ccccc12	?	.	5.2µM	.
NC[C@@H]1O[C@H](C23CC4CC(CC(C4)C2)C3)Cc2c1ccc(O)c2O	18µM	?	13µM	?
CCOC(=O)C1=C(C)NC(=O)N[C@H]1c1ccc2c(c1)OCO2	.	.	-	.
COc1ccc(-c2nc(CN3CCN(c4ncnc5ccccc45)CC3)c(C)o2)c(OC)c1	?	.	14.6µM	.
O=C(CS(=O)(=O)c1ccc(F)cc1)Nc1nnc(-c2cccs2)o1	-	-	-	-
CN1CCC(N(C)S(=O)(=O)c2ccc(NC(=O)COc3ccc(Br)cc3Cl)cc2)CC1	6.3µM	-	8.9µM	-
COC(=O)CC=C1c2ccccc2OC[C@@H](OC)[C@H]1C	.	.	-	.
Cc1cccc(CNCCn2cc(C(=O)Nc3ccccc3)nn2)c1	.	-	.	-
CC(C)CN(C(=O)c1ccc([N+](=O)[O-])s1)c1c(N)n(Cc2ccccc2)c(=O)[nH]c1=O	-	20µM	-	?
SMILES	LASV entry inh	Vaccinia mCherry	Marburg entry inh	VACV Venus inh
CCC(=O)NC(NC(=S)Nc1cccc2cccnc12)C(Cl)(Cl)Cl (stereo not given)	-	-	?	-
O=C(O)c1ccccc1NC(c1ccccc1)c1ccc2cccnc2c1O (stereo not given)	?	8.91µM	?	?
CC1=C[S+](=O)([O-])CC1SC1=NC2C=CC=CC2=N1 (stereo not given)	.	.	-	.
O=C(CSc1nnc(-c2cccc(Br)c2)o1)NCC1CCCO1 (stereo not given)	.	?	.	14µM
COc1ccc(CN2CCOc3c(cc(-c4cccc(OC)n4)cc3OC)C2)c(O)c1	.	-	.	-
Cc1ncc2c(c1CNC(=O)c1ccccc1F)CCN(C(=O)c1ccc3c(c1)OCCO3)C2	.	-	.	-
COC(=O)C1=C(C)N=C2S[C@H](C)C(=O)N2[C@@H]1/C=C\c1ccccc1OC	.	.	-	.
COc1ccccc1/C=C/C=N/NC(=O)Cc1cccs1	0.116µM	-	?	-
Cc1cccc(Nc2nc(N)c([N+](=O)[O-])c(NCc3ccco3)n2)c1	-	?	?	?
O=C(/C=C/c1ccc(OC(F)F)cc1)Nc1cccc(S(=O)(=O)NC2=NCCCCC2)c1	10µM	?	?	?
Cc1ccc(-c2nc3n(n2)Cc2ccccc2-3)cc1	?	-	?	-

High-throughput results from PubChem BioAssay.
